From PubChem BioAssay (Tox21)
Values joined by “and” are separate entries in the source; they are usually repeats but may differ in a detail not shown here. Equal values may be shown once. Inconclusive results are not listed. The source holds several records for some structures; these can differ, active in one and inactive in another. Active and inactive are the calls of the source. Unless noted, the call rests on the fitted dose curve; in most records, active means well fitted curve in the direction sought with a large enough effect in the repeat runs; inconclusive means weak or mixed curves; inactive means no such curve, though single readings can be large; an effect the other way counts as inactive or inconclusive.

Tests used:
[1] = qHTS assay to identify small molecule agonists of the hypoxia (HIF-1) signaling pathway - cell viability counter screen (AID 1224844; calls by dose curve; further: nearly all actives have a fitted effect of over 50% in size; further: potency means the concentration at half of the fitted maximal effect)
Summary of the method: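 HRE-bla ME-180 cells, 2,000/well in 0.5% dialyzed FBS medium, treated 17 h at 37C with compounds. Viability read in the same wells as the bla reporter, by CellTiter-Glo luminescence after 30 min at room temperature.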

[2] = qHTS assay to identify small molecule agonists of the hypoxia (HIF-1) signaling pathway (AID 1224846; active means well fitted activation curve with a large enough effect in the signal ratio in the repeat runs, not every such curve was filed as active; the % refers to the signal ratio)
Summary of the method: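 HRE-bla ME-180 beta-lactamase reporter cells in medium with 0.5% dialyzed FBS, pre-incubated 5 h then exposed to compounds 17 h at 37C, 5% CO2; reporter induction read with CCF4-AM FRET substrate.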

[3] = qHTS assay to identify small molecule agonists of H2AX - cell viability counter screen (AID 1224847; calls by dose curve; further: nearly all actives have a fitted effect of over 30% in size; further: potency means the concentration at half of the fitted maximal effect)
Summary of the method: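 Wild-type CHO-K1 cells (10% FBS medium) were plated overnight at 37C, exposed to compounds at 15 concentrations for 3 hr at 37C (0.76% DMSO final), and viability was read as CellTiter-Glo luminescence after 30 min at room temperature.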

[4] = qHTS assay to identify small molecule antagonists of the estrogen related receptor (ERR) signaling pathway from Tox21 library (AID 1224848); further: nearly all actives have a fitted effect of over 50% in size; further: potency means the concentration at half of the fitted maximal effect
Summary of the method: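 Screening used an ERR reporter line supplied by NTP, exposed for 18 h at 37 C to library compounds delivered in DMSO. Signal was luciferase luminescence developed with ONE-Glo at room temperature for 30 min.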

[5] = qHTS assay to identify small molecule agonists of the estrogen related receptor (ERR) signaling pathway from Tox21 library (AID 1224849; calls by dose curve; further: nearly all actives have a fitted effect of over 15% in size); details: ERR reporter cell line, ONE-Glo luciferase, 18 h
Summary of the method: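 ERR reporter cells (NTP line) pre-incubated 6 hours at 37 C, then exposed to compounds for 18 hours at 37 C. ONE-Glo luciferase luminescence was read after 30 minutes at room temperature.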

[6] = qHTS RealTime-Glo MT Cell Viability Assay in HepG2 cells - 24 hour (AID 1224867); further: nearly all actives have a fitted effect of over 50% in size
Summary of the method: (§1)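 Real-time, nonlytic viability: 600 HepG2 cells/well mixed with NanoLuc enzyme plus prosubstrate; 5 h settle, compound (DMSO) added by pintool; luminescence monitored over 40 h at 37 C.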

[7] = qHTS RealTime-Glo MT Cell Viability Assay in HEK293 cells - 32 hour (AID 1224868); further: nearly all actives have a fitted effect of over 50% in size; further: potency means the concentration at half of the fitted maximal effect
Summary of the method: (§2)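 Cells + reagent dispensed (600 cells/well, HEK293) → 5 h at 37 C/5% CO2 → 23 nL compound in DMSO pinned → 40 h at 37 C → luminescence read at 0, 8, 16, 24, 32, 40 h.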

[8] = A CellTox Green Cytotoxicity Assay to monitor cytotoxicity in HEK293 cells - 0 hour (AID 1224869); further: nearly all actives have a fitted effect of over 50% in size; further: potency means the concentration at half of the fitted maximal effect
Summary of the method: (§3)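 HEK293 cells, 600/well, were preincubated 5 hours and then exposed to compounds at 37 C for up to 40 hours. A cell-impermeant cyanine dye staining dead-cell DNA was read by fluorescence at 0, 8, 16, 24, 32 and 40 h time points.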

[9] = qHTS RealTime-Glo MT Cell Viability Assay in HepG2 cells - 40 hour (AID 1224870); further: nearly all actives have a fitted effect of over 50% in size
Summary of the method: (§4)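 HepG2 cells mixed with RealTime-Glo MT reagents (NanoLuc plus cell-permeant prosubstrate) were seeded at 600 cells/well, incubated 5 h at 37 C/5% CO2, then pinned with compounds in DMSO; nonlytic luminescence tracked viability during 40 h treatment.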

[10] = A CellTox Green Cytotoxicity Assay to monitor cytotoxicity in HEK293 cells - 40 hour (AID 1224871); further: nearly all actives have a fitted effect of over 45% in size; further: potency means the concentration at half of the fitted maximal effect
Summary of the method: as §3

[11] = qHTS RealTime-Glo MT Cell Viability Assay in HepG2 cells - 8 hour (AID 1224873); further: nearly all actives have a fitted effect of over 55% in size; further: potency means the concentration at half of the fitted maximal effect
Summary of the method: as §4

[12] = qHTS RealTime-Glo MT Cell Viability Assay in HEK293 cells - 40 hour (AID 1224874); details: RealTime-Glo luminescence; max response: stronger effect = lower value; further: nearly all actives have a fitted effect of over 50% in size; further: potency means the concentration at half of the fitted maximal effect
Summary of the method: (§5)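 600 cells/well were plated with the nonlytic NanoLuc/prosubstrate reagent, pre-incubated 5 h, then given 23 nL of compound in DMSO. Incubation at 37 C for 40 h, with luminescence from viable-cell-reduced substrate read repeatedly from 0 h.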

[13] = A CellTox Green Cytotoxicity Assay to monitor cytotoxicity in HEK293 cells - 24 hour (AID 1224875); further: nearly all actives have a fitted effect of over 45% in size; further: potency means the concentration at half of the fitted maximal effect
Summary of the method: as §3

[14] = A CellTox Green Cytotoxicity Assay to monitor cytotoxicity in HepG2 cells - 16 hour (AID 1224876); further: nearly all actives have a fitted effect of over 45% in size; further: potency means the concentration at half of the fitted maximal effect
Summary of the method: (§6)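 HepG2 cells, 600/well, preincubated 5 h with CellTox Green dye, then exposed to Tox21 compounds in DMSO at 37 C for up to 40 h. Dead-cell DNA fluorescence read at the indicated time point.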

[15] = qHTS RealTime-Glo MT Cell Viability Assay in HepG2 cells - 32 hour (AID 1224877); further: nearly all actives have a fitted effect of over 55% in size
Summary of the method: as §1

[16] = A CellTox Green Cytotoxicity Assay to monitor cytotoxicity in HepG2 cells - 24 hour (AID 1224878); further: nearly all actives have a fitted effect of over 45% in size; further: potency means the concentration at half of the fitted maximal effect
Summary of the method: as §6

[17] = A CellTox Green Cytotoxicity Assay to monitor cytotoxicity in HepG2 cells - 40 hour (AID 1224879); further: nearly all actives have a fitted effect of over 40% in size; further: potency means the concentration at half of the fitted maximal effect
Summary of the method: as §6

[18] = qHTS RealTime-Glo MT Cell Viability Assay in HEK293 cells - 0 hour (AID 1224880)
Summary of the method: as §5

[19] = qHTS assay to identify small molecule agonists of H2AX (AID 1224845; active means well fitted activation curve with a large enough effect in the signal ratio in the repeat runs, not every such curve was filed as active; the % refers to the signal ratio; further: potency means the concentration at half of the fitted maximal effect)
Summary of the method: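 Wild-type CHO-K1 cells plated overnight, then exposed 3 hr at 37C to compounds at 15 concentrations (0.76% DMSO). Lysed, then HTRF anti-pH2AX(S139)-cryptate/anti-H2AX-d2 detection after 24 hr at room temperature; emissions 665 and 620 nm.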

[20] = qHTS RealTime-Glo MT Cell Viability Assay in HEK293 cells - 16 hour (AID 1224872); further: nearly all actives have a fitted effect of over 50% in size; further: potency means the concentration at half of the fitted maximal effect
Summary of the method: as §2
On the % scale 0 is the no-effect control and ±100 the full control effect.

CCCOC(=O)c1cc(O)c(O)c(O)c1
active: Potency [4] 48.3 µM and 54.5 µM | Potency [7] 38.9 µM | Potency [12] 48.7 µM and 38.9 µM
inactive: Potency [1] | Potency [2] | Potency [3] | activity change, positive = activation ([5]; at 92.4 µM (top of the series)) -50.8% and -46.2% | Potency [6] | Potency [8] | Potency [9] | Potency [10] | Potency [11] | Potency [13] | Potency [14] | Potency [15] | Potency [16] | Potency [17] | Potency [18]

Cc1cc(C(C)(C)C)c(O)c(C(C)(C)C)c1
inactive: Potency [1] | Potency [19] | Potency [6] | Potency [7] | Potency [8] | Potency [20] | Potency [11] | max response [12] -21.9% and 0.957% and 2.01% | Potency [14] | Potency [16] | Potency [17] | Potency [18]
active: Potency [10] 49.1 µM | Potency [13] 49.1 µM

CCCN[C@H]1CCc2nc(N)sc2C1
inactive: Potency [1] | Potency [2] | Potency [3] | Potency [7] | Potency [8] | Potency [10] | Potency [11] | max response [12] -11% | Potency [13] | Potency [14] | Potency [15] | Potency [17] | Potency [18]

CCCCCC(=O)O[C@]1(C(C)=O)CC[C@H]2[C@@H]3CCC4=CC(=O)CC[C@]4(C)[C@H]3CC[C@@]21C
active: Potency [1] 38.6 µM | Potency [3] 31.6 µM | Potency [4] 24.2 µM and 7.5 µM | Potency [7] 24.4 µM | Potency [12] 24.4 µM
inactive: activity change, positive = activation ([5]; at 42.5 µM (top of the series)) -35.8% | activity change, positive = activation ([5]; at 92.4 µM (top of the series)) -61% | Potency [6] | Potency [8] | Potency [9] | Potency [10] | Potency [13] | Potency [15] | Potency [16] | Potency [17] | Potency [18]

CCC(C)(Oc1ccc(C2(c3ccc(OC(C)(CC)C(=O)O)cc3)CCCCC2)cc1)C(=O)O (configuration not stated)
inactive: Potency [1] | Potency [2] | Potency [3] | Potency [4] | activity change, positive = activation ([5]; at 42.5 µM (top of the series)) 9.22% | Potency [6] | Potency [7] | Potency [8] | Potency [9] | Potency [10] | Potency [20] | Potency [11] | max response [12] 8.3% | Potency [13] | Potency [14] | Potency [15] | Potency [16] | Potency [17] | Potency [18]

NC(N)=Nc1nc(CSCC/C(N)=N/S(N)(=O)=O)cs1
inactive: Potency [1] | Potency [3] | Potency [4] | activity change, positive = activation ([5]; at 42.5 µM (top of the series)) 8.96% | activity change, positive = activation ([5]; at 92.4 µM (top of the series)) 4.57% | Potency [6] | Potency [7] | Potency [8] | Potency [9] | Potency [10] | Potency [20] | Potency [11] | max response [12] -7.2% and 0.8% | Potency [13] | Potency [15] | Potency [17] | Potency [18]

CC(COc1ccccc1)N(CCCl)Cc1ccccc1 (configuration not stated)
55.5 µM (active) and inactive: Potency [16]
inactive: Potency [8] | Potency [9] | Potency [11] | Potency [13] | Potency [14] | Potency [15] | Potency [18]
49.5 µM (active) and inactive: Potency [1]
active: Potency [19] 113 µM | Potency [7] 49.5 µM and 49 µM | Potency [10] 49.5 µM and 21.3 µM | Potency [20] 49.5 µM and 49 µM | Potency [12] 49.5 µM and 49 µM | Potency [17] 55.5 µM

CCCCCCC(O)CCCCCCCCCCC(=O)O (configuration not stated)
inactive: Potency [1] | Potency [3] | activity change, positive = activation ([5]; at 92.4 µM (top of the series)) -9.99% and -15.5% | Potency [6] | Potency [7] | Potency [8] | Potency [9] | Potency [10] | Potency [20] | Potency [11] | max response [12] -19.9% and -13.9% | Potency [13] | Potency [14] | Potency [15] | Potency [17] | Potency [18]

CC1=C(C=O)C(C)(C)CC=C1
inactive: Potency [1] | Potency [3] | Potency [4] | activity change, positive = activation ([5]; at 92.4 µM (top of the series)) 0.302% | Potency [7] | Potency [8] | Potency [9] | Potency [10] | Potency [20] | Potency [11] | max response [12] -1.02% | Potency [13] | Potency [14] | Potency [15] | Potency [16] | Potency [17] | Potency [18]

CC1COC(=O)O1 (configuration not stated)
inactive and 43.6 µM (active): Potency [16] | Potency [17]
inactive: Potency [1] | Potency [3] | Potency [4] | activity change, positive = activation ([5]; at 92.4 µM (top of the series)) 4.88% and 5.46% | Potency [6] | Potency [7] | Potency [8] | Potency [9] | Potency [10] | Potency [11] | max response [12] 9.29% and -24.4% | Potency [13] | Potency [15] | Potency [18]
inactive and 38.9 µM (active): Potency [14]

Nc1ccc(O)cc1
32.1 µM (active) and inactive: Potency [7]
inactive: Potency [2] | activity change, positive = activation ([5]; at 92.4 µM (top of the series)) -66.4% | Potency [6] | Potency [8] | Potency [9] | max response [12] 18.9% | Potency [13] | Potency [14] | Potency [17] | Potency [18]
active: Potency [12] 32.1 µM
22.5 µM (active) and inactive: Potency [4]
25.5 µM (active) and inactive: Potency [10]
50.9 µM (active) and inactive: Potency [1] | Potency [11]

COC(=O)c1cccc(C(=O)OC)c1
inactive and 38.9 µM (active): Potency [10] | Potency [16]
inactive and 24.5 µM (active): Potency [17]
inactive: Potency [1] | Potency [2] | Potency [6] | Potency [7] | Potency [9] | Potency [20] | Potency [11] | max response [12] 2.68% and 4.11% | Potency [15] | Potency [18]
inactive and 43.6 µM (active): Potency [8]
